# From PubChem BioAssay AID1645838 (ICCB-Longwood Screening Facility, Harvard Medical School, 2021)
# About 100 (5%) of roughly 2,000 compounds were called active. No stated cut-off is given here; in the data, active means z-score above about 2; inactive means the rest. The full list was thinned out, with actives kept by preference.
# Test: modulators of mitochondrial supercomplex assembly, cell-based, luminescence, Hoechst nuclei count (AID 1645838);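 further: control cybrid cells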;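 on z-score: higher means more mitochondrial supercomplex formation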
# Details: Cells, luminescence/Hoechst cell count ratio, supercomplex reporter; for z-score: stronger effect = higher value; for cell count: measured here: cell number, Hoechst nuclei count
# [1] = library stock concentration (final well concentration not given) 80 uM
# [2] = library stock concentration (final well concentration not given) 400 uM
# [3] = library stock concentration (final well concentration not given) 2 mM
# [4] = library stock concentration (final well concentration not given) 10 mM
# [5] = library stock concentration (final well concentration not given) 46 uM
# [6] = library stock concentration (final well concentration not given) 278 uM
# [7] = library stock concentration (final well concentration not given) 1.67 mM
smiles,measurement,setting,value
Oc1cc(-c2nc(-c3ccccc3)[nH]c2-c2ccncc2)ccc1Cl,outcome,library stock 10 mM,inactive; censored for cell count
same,z-score,[1],-0.487 (inactive)
same,z-score,[2],0.0422 (inactive)
same,z-score,[3],0.88 (inactive)
same,cell count,[1],6330
same,cell count,[2],6400
same,cell count,[3],5020
CS(=O)c1ccc(-c2nc(-c3ccc(F)cc3)c(-c3ccncc3)[nH]2)cc1 (stereo not drawn),z-score,,-1.15 (inactive)
same,cell count,,5830
CN(C)CCOc1ccc(-c2nc(-c3ccc4c(c3)CCC4=NO)c(-c3ccncc3)[nH]2)cc1,outcome,library stock 10 mM,inactive; censored for cell count
same,z-score,[1],-0.227 (inactive)
same,z-score,[2],0.545 (inactive)
same,z-score,[3],2.41 (active)
same,cell count,[1],4650
same,cell count,[2],4190
same,cell count,[3],3060
NC(N)=NCCCC(NC(=O)COCC(c1ccccc1)c1ccccc1)C(=O)O (stereo not drawn),z-score,[1],-0.24 (inactive)
same,z-score,[2],-0.0902 (inactive)
same,z-score,[3],-0.0766 (inactive)
same,z-score,[4],0.102 (inactive)
same,cell count,[1],5010
same,cell count,[2],5210
same,cell count,[3],5170
same,cell count,[4],4630
CC(C)OC(=O)CCCC=CCC1C(O)CC(O)C1C=CC(F)(F)COc1ccccc1 (stereo not drawn),z-score,[1],-0.387 (inactive)
same,z-score,[2],-0.505 (inactive)
same,z-score,[3],-0.421 (inactive)
same,z-score,[4],-0.49 (inactive)
same,cell count,[1],6260
same,cell count,[2],6740
same,cell count,[3],6050
same,cell count,[4],5570
NC(CSCCB(O)O)C(=O)O (stereo not drawn),z-score,[5],-0.211 (inactive)
same,z-score,[6],-0.0225 (inactive)
same,z-score,[7],-0.355 (inactive)
same,z-score,[4],-0.293 (inactive)
same,cell count,[5],6150
same,cell count,[6],5500
same,cell count,[7],6170
same,cell count,[4],6060
O=C(NOCC1CC1)c1ccc(F)c(F)c1Nc1ccc(I)cc1Cl,outcome,library stock 10 mM,inactive; censored for cell count
same,z-score,[1],0.248 (inactive)
same,z-score,[2],0.901 (inactive)
same,z-score,[3],1.33 (inactive)
same,cell count,[1],4290
same,cell count,[2],3900
same,cell count,[3],3870
Cn1cnc2c(F)c(Nc3ccc(Br)cc3F)c(C(=O)NOCCO)cc21,outcome,library stock 10 mM,inactive; censored for cell count
same,z-score,[1],0.694 (inactive)
same,z-score,[2],1.23 (inactive)
same,z-score,[3],1.53 (inactive)
same,cell count,[1],5250
same,cell count,[2],4630
same,cell count,[3],2640
Cn1cnc2c(F)c(Nc3ccc(Br)cc3Cl)c(C(=O)NOCCO)cc21,outcome,library stock 10 mM,inactive; censored for cell count
same,z-score,[1],0.846 (inactive)
same,z-score,[2],0.791 (inactive)
same,z-score,[3],2.06 (active)
same,cell count,[1],3770
same,cell count,[2],3780
same,cell count,[3],2320
COc1cc(C=C(C#N)C(=O)Nc2nnc(C(F)(F)F)s2)ccc1OCc1ccc(C(F)(F)F)cc1C(F)(F)F,z-score,[5],-0.188 (inactive)
same,z-score,[6],-0.247 (inactive)
same,z-score,[7],-0.448 (inactive)
same,z-score,[4],-0.612 (inactive)
same,cell count,[5],7210
same,cell count,[6],7400
same,cell count,[7],7340
same,cell count,[4],7260
CS(=O)(=O)N1CCN(Cc2cc3nc(-c4cccc5[nH]ncc45)nc(N4CCOCC4)c3s2)CC1,outcome,library stock 10 mM,inactive; censored for cell count
same,z-score,[5],-0.278 (inactive)
same,z-score,[1],0.147 (inactive)
same,z-score,[6],-0.083 (inactive)
same,z-score,[2],0.745 (inactive)
same,z-score,[7],0.769 (inactive)
same,z-score,[3],1.48 (inactive)
same,cell count,[5],5360
same,cell count,[1],3950
same,cell count,[6],4950
same,cell count,[2],3220
same,cell count,[7],2910
same,cell count,[3],2350
Oc1cccc(-c2nc(N3CCOCC3)c3oc4ncccc4c3n2)c1,z-score,,2.15 (active)
same,cell count,,3000
Oc1cccc(-c2nc(N3CCOCC3)c3sccc3n2)c1,z-score,,3.96 (active)
same,cell count,,2940
CC(C)c1ccccc1OC(=O)NCCc1ccc2ccccc2c1,z-score,[5],-0.152 (inactive)
same,z-score,[6],0.0918 (inactive)
same,z-score,[7],-0.615 (inactive)
same,z-score,[4],-0.366 (inactive)
same,cell count,[5],6770
same,cell count,[6],6210
same,cell count,[7],7330
same,cell count,[4],5910
COc1cc(C(=O)N(CCC2CCCN2C)CC(C)=Cc2ccccc2F)cc(OC)c1OC (stereo not drawn),z-score,[5],0.184 (inactive)
same,z-score,[6],-0.112 (inactive)
same,z-score,[7],0.132 (inactive)
same,z-score,[4],0.652 (inactive)
same,cell count,[5],6990
same,cell count,[6],6820
same,cell count,[7],6680
same,cell count,[4],5820
CC#CCC(C)[C@H](O)/C=C/[C@@H]1[C@H]2C/C(=C\CCCC(=O)O)C[C@H]2C[C@H]1O (stereo partly drawn),z-score,,-0.395 (inactive)
same,cell count,,5310
OC(COc1cccc2ncccc12)CN1CCN(C2c3ccccc3C3C(c4ccccc42)C3(F)F)CC1 (stereo not drawn),z-score,[1],0.371 (inactive)
same,z-score,[2],0.508 (inactive)
same,z-score,[3],0.497 (inactive)
same,z-score,[4],-1.87 (inactive)
same,cell count,[1],4630
same,cell count,[2],4580
same,cell count,[3],4340
same,cell count,[4],3800
O=C(c1cccs1)c1ccc(OCCCO)c(Cl)c1Cl,z-score,,-0.51 (inactive)
same,cell count,,5410
CC1CC2OC2C=CC=CC(=O)Cc2c(Cl)c(O)cc(O)c2C(=O)O1 (stereo not drawn),outcome,library stock 278 µM,inactive; censored for cell count
same,outcome,library stock 1.67 mM,inactive; censored for cell count
same,outcome,library stock 10 mM,inactive; censored for cell count
same,z-score,[5],-0.774 (inactive)
same,cell count,[5],7560
CCCCC[C@@](C)(O)/C=C/[C@H]1C(=O)C[C@H](O)[C@@H]1C/C=C\CCCC(=O)O,z-score,,-0.768 (inactive)
same,cell count,,5670
O=c1ncccn1C1OC(CO)C(O)C1O (stereo not drawn),z-score,[5],-0.336 (inactive)
same,z-score,[6],-0.313 (inactive)
same,z-score,[7],-0.302 (inactive)
same,z-score,[4],0.386 (inactive)
same,cell count,[5],5670
same,cell count,[6],5220
same,cell count,[7],4780
same,cell count,[4],3500
c1cc2c(cc1C1CCCCC1)c1c3n2CCNC3CCC1 (stereo not drawn),z-score,[5],-0.207 (inactive)
same,z-score,[6],-0.279 (inactive)
same,z-score,[7],0.239 (inactive)
same,z-score,[4],3.28 (active)
same,cell count,[5],6430
same,cell count,[6],6250
same,cell count,[7],6160
same,cell count,[4],4320
CCCCCCCC/C=C\CCCCCCCC(=O)NCCS(=O)(=O)O,z-score,,-0.251 (inactive)
same,cell count,,5290
CCCCCCCCCCCCC/C=C/[C@H](O)[C@@H](CO)NC(=O)CCCCCCCCCCCCCCCCCCCCCCC,z-score,,0.79 (inactive)
same,cell count,,5520
O=C(O)CCC/C=C\CC1C2CCC(O2)C1CNNC(=O)Nc1ccccc1 (stereo not drawn),z-score,,-0.631 (inactive)
same,cell count,,5630
Cc1ccc(NC(=O)c2cccc(C(C)(C)C#N)c2)cc1Nc1ccc2ncn(C)c(=O)c2c1,outcome,library stock 10 mM,inactive; censored for cell count
same,z-score,[5],-0.155 (inactive)
same,z-score,[1],1.5 (inactive)
same,z-score,[6],0.171 (inactive)
same,z-score,[2],1.71 (inactive)
same,z-score,[7],0.888 (inactive)
same,z-score,[3],2.43 (active)
same,z-score,[4],3.11 (active)
same,cell count,[5],6500
same,cell count,[1],3700
same,cell count,[6],6060
same,cell count,[2],3410
same,cell count,[7],4330
same,cell count,[3],2280
same,cell count,[4],1960
Cc1ccc(C(=O)Nc2cccc(C(F)(F)F)c2)cc1Nc1nc(-c2cccnc2)nc2c1cnn2C,outcome,library stock 10 mM,inactive; censored for cell count
same,z-score,[1],-0.121 (inactive)
same,z-score,[2],0.0935 (inactive)
same,z-score,[3],1.5 (inactive)
same,cell count,[1],5540
same,cell count,[2],5440
same,cell count,[3],3810
Cc1ccc(C(=O)Nc2cccc(C(F)(F)F)c2)cc1Nc1cncc(C(N)=O)c1,z-score,[1],-0.656 (inactive)
same,z-score,[2],-0.351 (inactive)
same,z-score,[3],-0.861 (inactive)
same,z-score,[4],-0.825 (inactive)
same,cell count,[1],4950
same,cell count,[2],4630
same,cell count,[3],5070
same,cell count,[4],4410
